Measurements reported in PubChem BioAssay (NCATS).
Records with an inconclusive call do not appear. Activity calls are given as the source filed them. Unless noted, the call rests on the fitted dose curve; in most records, active means well fitted curve in the direction sought with a large enough effect; inconclusive means small, poorly fitted or top-dose-only effect, or another doubt; inactive means no such curve, though single readings can be large; an effect the other way counts as inactive or inconclusive.

Tests used:
[1] = qHTS Assay for Identification of Small Molecule Agonists for Thrombopoietin (TPO) Signaling Pathway (AID 917); conditions: TPO signaling pathway reporter cells, agonist qHTS; series mostly up to 38.5 µM
Outline: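 Cell-based luciferase reporter screen. Mouse Ba/F3 line stably expressing human TPO receptor; IL-3 removed overnight before plating. Co-treatment with compound and EC50 TPO (26 pM), 24 hrs at 37 C, then luminescence.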

[2] = target: Luciferin 4-monooxygenase (Photinus pyralis) (UniProt P08659); test: Biochemical firefly luciferase enzyme assay for NPC (AID 624030);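 further: purified P. pyralis luciferase at 10 nM with luciferin and ATP substrate; nearly all actives have a fitted effect of over 70% in size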; conditions: purified P. pyralis luciferase, luminescence, 5 min; series mostly up to 58.6 µM
Sequence of Luciferin 4-monooxygenase (Photinus pyralis) (P08659 whole entry, looked up): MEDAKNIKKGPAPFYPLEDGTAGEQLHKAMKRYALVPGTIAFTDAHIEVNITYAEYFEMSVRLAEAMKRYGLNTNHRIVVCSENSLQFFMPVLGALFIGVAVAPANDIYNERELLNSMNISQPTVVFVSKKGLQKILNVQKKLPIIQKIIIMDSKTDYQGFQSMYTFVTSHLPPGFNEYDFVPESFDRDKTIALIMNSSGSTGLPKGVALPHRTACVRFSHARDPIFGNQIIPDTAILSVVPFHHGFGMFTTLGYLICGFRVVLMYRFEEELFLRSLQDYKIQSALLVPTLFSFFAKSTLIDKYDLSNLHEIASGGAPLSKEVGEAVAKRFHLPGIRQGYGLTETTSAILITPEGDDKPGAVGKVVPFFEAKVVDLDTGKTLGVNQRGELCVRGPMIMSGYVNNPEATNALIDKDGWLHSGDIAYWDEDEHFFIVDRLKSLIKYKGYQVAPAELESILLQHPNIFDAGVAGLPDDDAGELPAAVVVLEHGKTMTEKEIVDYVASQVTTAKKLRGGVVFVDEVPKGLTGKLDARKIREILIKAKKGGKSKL
Outline: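 Counter-screen for direct inhibition of the luciferase enzyme by approved-drug library compounds, run at 10 nM enzyme in 50 mM Tris acetate (final). Luminescence was read within 5 min of enzyme-buffer addition and normalized to PTC124 versus DMSO (0%).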

[3] = S16 Schwann cell viability assay (CellTiter-Glo assay) (AID 624031); conditions: S16 rat Schwann cells viability, 24 h; series mostly up to 57.5 µM;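 further: native untransfected S16 rat Schwann cells; cellular ATP luminescence as a viability measure; nearly all actives have a fitted effect of over 70% in size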
Outline: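 Following overnight culture in 10% FBS DMEM, parental S16 rat Schwann cells are dosed for 24 h at 37 °C. Viability is read as CellTiter-Glo luminescence and expressed as % activity relative to DMSO (0%) and no-cell wells.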

[4] = S16 Schwann cell PMP22 intronic element beta-lactamase assay (AID 624044; calls by dose curve; further: nearly all actives have a fitted effect of over 15% in size); conditions: S16 rat Schwann cells, PMP22 element beta-lactamase FRET, 24 h; ratio activity, negative = inhibition: at 38.3 µM (top of the series)
Outline: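 Beta-lactamase reporter under a PMP22 intronic regulatory element in stable S16 rat Schwann cells; 24 h compound exposure. 460 nm blue signal normalized between DMSO (0%) and potassium clavulanate, with 535 nm FRET tracking viability; curves classed by r2 and response.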

AA1029 = test: qHTS profiling for inhibitors of Plasmodium falciparum proliferation (AID 504749); further: nearly all actives have a fitted effect of over 60% in size; conditions: P. falciparum in erythrocytes, SYBR Green DNA, 72 h; series mostly up to 28.7 µM
Outline: (§1)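 Fluorescence of SYBR Green-bound parasite DNA, read at 485/535 nm, served as the growth measure. Infected erythrocytes were cultured with compound 72 h; artemisinin (0.29 uM) and DMSO wells defined the normalization range.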

ATS95 = test: as above; conditions: P. falciparum in erythrocytes, SYBR Green DNA, 72 h; series mostly up to 28.7 µM
Outline: as §1

CP217 = test: as above; conditions: P. falciparum in erythrocytes, SYBR Green DNA, 72 h; series mostly up to 28.7 µM
Outline: as §1

CP238 = test: as above; conditions: P. falciparum in erythrocytes, SYBR Green DNA, 72 h; series mostly up to 28.7 µM
Outline: as §1

CP247 = test: as above; conditions: P. falciparum in erythrocytes, SYBR Green DNA, 72 h; series mostly up to 28.7 µM
Outline: as §1

CP252 = test: as above; conditions: P. falciparum in erythrocytes, SYBR Green DNA, 72 h; series mostly up to 28.7 µM
Outline: as §1

CP291 = test: as above; conditions: P. falciparum in erythrocytes, SYBR Green DNA, 72 h; series mostly up to 28.7 µM
Outline: as §1

CP335 = test: as above; conditions: P. falciparum in erythrocytes, SYBR Green DNA, 72 h; series mostly up to 28.7 µM
Outline: as §1

DFO2036 = test: as above; conditions: P. falciparum in erythrocytes, SYBR Green DNA, 72 h; series mostly up to 28.7 µM
Outline: as §1

N140 = test: as above; conditions: P. falciparum in erythrocytes, SYBR Green DNA, 72 h; series mostly up to 28.7 µM
Outline: as §1

P93_24 = test: as above; conditions: P. falciparum in erythrocytes, SYBR Green DNA, 72 h; series mostly up to 28.7 µM
Outline: as §1

P94_40 = test: as above; conditions: P. falciparum in erythrocytes, SYBR Green DNA, 72 h; series mostly up to 28.7 µM
Outline: as §1

PC26 = test: as above; conditions: P. falciparum in erythrocytes, SYBR Green DNA, 72 h; series mostly up to 28.7 µM
Outline: as §1

SC27B = test: as above; conditions: P. falciparum in erythrocytes, SYBR Green DNA, 72 h; series mostly up to 28.7 µM
Outline: as §1

TAB109 = test: as above; conditions: P. falciparum in erythrocytes, SYBR Green DNA, 72 h; series mostly up to 28.7 µM
Outline: as §1

TAB165 = test: as above; conditions: P. falciparum in erythrocytes, SYBR Green DNA, 72 h; series mostly up to 28.7 µM
Outline: as §1

Measured: Potency

C[C@@H]1O[C@@H](O[C@H]2C[C@@H](O)[C@]3(CO)[C@@H]4[C@@H](O)C[C@]5(C)[C@H](C6=CC(=O)OC6)CC[C@@]5(O)[C@H]4CC[C@@]3(O)C2)[C@H](O)[C@H](O)[C@@H]1O
inactive: [1]

C[C@H](N)Cc1ccccc1
not listed: [1]
inactive: all other assays above

COc1ccc2c3c1O[C@H]1[C@@H](O)C=C[C@H]4C(C2)NCCC341 (some centres undefined)
not listed: [1]
inactive: all other assays above
